Test results as given in the supplement of paper PMC10849652.
Of roughly 7,900 targets only a part is listed; those with a hit were picked by preference. About 0.6% of all pairs of compound and target were hits.

What was measured:
Assay in all cases: log2 fold change, soluble protein after heating vs DMSO (PISA); higher = thermal stabilisation; K562 cells, 10 uM, 30 min; active = over 0.2 and 3.5 SD of the protein, either way, in both replicates (recomputed)
erlotinib = compound: C#Cc1cccc(Nc2ncnc3cc(OCCOC)c(OCCOC)cc23)c1 [erlotinib]
How it was run: (§1)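 K562 cells at 2×10^6 cells/mL were given 10 μM compound for 30 min. Aliquots then went through 3 min of heating across 48°C-58°C, were pooled, and were extracted in PBS with 0.5% NP-40 at 4°C, and the supernatant after 21,000xg for 90 min was quantified by TMTpro 16plex LC-MS/MS with channel sums equalised. Thermal stability relative to control samples, from duplicates, is given as log2 fold change.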

[1] = compound: C/C(=N\NC(=O)C1=CC(=CC=C1)S(=O)(=O)N2CCOCC2)/C3=C(C=CC(=C3)Cl)O
How it was run: as §1

[2] = compound: C1=CC(=C(C=C1Cl)C2=NC3=NC=CN=C3C(=N2)NC4=CC=NC=C4)F
How it was run: as §1

[3] = compound: C1=CC(=CC=C1C2=NC3=C(N2)C=C(C=C3)C(=O)N)OC4=CC=C(C=C4)Cl
How it was run: as §1

[4] = compound: C1=CC2=C(C=CC(=C2)/C=C\3/C(=O)NC(=NCC4=CC=CS4)S3)N=C1
How it was run: as §1

[5] = compound: C1=CC2=NC=CN=C2C=C1/C=C/3\C(=O)NC(=O)S3
How it was run: as §1

[6] = compound: C1=CC=C(C=C1)C2=NC(=C(N2)C3=CC=NC=C3)C4=CC(=C(C=C4)Cl)O
How it was run: as §1

[7] = compound: C1=CC=C2C(=C1)C3=NNC4=CC=CC(=C43)C2=O
How it was run: as §1

[8] = compound: C1CCN(C1)C(=O)NC2=CC=CC(=C2)NC3=NC=C(C(=N3)NCCC4=CN=CN4)Br
How it was run: as §1

[9] = compound: C1CN(CCC1(CC2=CC=C(C=C2)Cl)N)C3=NC=NC4=C3C=CN4
How it was run: as §1

IRAK-1-4 Inhibitor I = compound: C1COCCN1CCN2C3=CC=CC=C3N=C2NC(=O)C4=CC(=CC=C4)[N+](=O)[O-] [IRAK-1-4 Inhibitor I]
How it was run: as §1

ibrutinib = compound: C=CC(=O)N1CCC[C@@H](n2nc(-c3ccc(Oc4ccccc4)cc3)c3c(N)ncnc32)C1 [ibrutinib]
How it was run: as §1

[10] = compound: CC(=O)c1cnc2ccc(-c3cc(Cl)c(O)c(Cl)c3)nc2c1N[C@H]1CC[C@H](CN(C)C)CC1
How it was run: as §1

ralimetinib = compound: CC(C)(C)Cn1c(N)nc2ccc(-c3[nH]c(C(C)(C)C)nc3-c3ccc(F)cc3)nc21 [ralimetinib]
How it was run: as §1

[11] = compound: CC(C)(O)CC(=O)NCCn1ccc2ncnc(Nc3ccc(Oc4cccc(C(F)(F)F)c4)c(Cl)c3)c21
How it was run: as §1

[12] = compound: CC(C)C1=C2N=C(C=C(N2N=C1)NCC3=CC=CC=C3)NCCCCCCN
How it was run: as §1

[13] = compound: CC(C)C[C@@H](C=O)NC(=O)[C@H](CC(C)C)NC(=O)[C@H](CC(C)C)NC(=O)OCc1ccccc1
How it was run: as §1

pinometostat = compound: CC(C)N(C[C@H]1O[C@@H](n2cnc3c(N)ncnc32)[C@H](O)[C@@H]1O)[C@H]1C[C@@H](CCc2nc3cc(C(C)(C)C)ccc3[nH]2)C1 [pinometostat]
How it was run: as §1

[14] = compound: CC1=C(C(CC(=O)N1)C2=CC=C(C=C2)C(F)(F)F)C(=O)NC3=C(C=C4C(=C3)C=NN4)F
How it was run: as §1

[15] = compound: CC1=C(C2=C(C=C1)C(=O)C3=CC=CC=C3N2CCCN)C
How it was run: as §1

Measured: log2 fold change

USP14 (UniProt P54578)
UniProt P54578, sequence (P54578 whole entry, looked up): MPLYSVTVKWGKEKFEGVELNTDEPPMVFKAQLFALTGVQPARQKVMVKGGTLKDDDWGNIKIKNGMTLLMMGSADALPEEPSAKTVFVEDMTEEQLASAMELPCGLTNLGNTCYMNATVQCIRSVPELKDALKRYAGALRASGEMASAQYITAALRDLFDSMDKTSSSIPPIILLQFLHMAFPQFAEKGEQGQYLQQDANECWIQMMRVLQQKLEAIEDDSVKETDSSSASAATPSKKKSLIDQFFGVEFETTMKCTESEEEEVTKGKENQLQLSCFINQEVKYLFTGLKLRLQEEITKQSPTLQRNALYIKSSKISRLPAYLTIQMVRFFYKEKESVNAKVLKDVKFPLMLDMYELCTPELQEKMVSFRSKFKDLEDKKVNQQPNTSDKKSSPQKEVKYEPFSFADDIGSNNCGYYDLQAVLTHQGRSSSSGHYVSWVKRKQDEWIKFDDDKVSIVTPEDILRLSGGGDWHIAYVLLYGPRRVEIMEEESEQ
inactive: erlotinib -0.027 | [1] 0.03 | [2] 0.084 | [3] -0.014 | [4] -0.04 | [5] 0 | [6] 0.02 | [7] 0.015 | [8] -0.016 | [9] -0.001 | IRAK-1-4 Inhibitor I -0.013 | ibrutinib -0.045 | [10] -0.004 | ralimetinib 0.021 | [11] -0.028 | [12] -0.068 | [13] 0.044 | pinometostat -0.031 | [14] 0 | [15] 0.014

WAPL isoform 3 (UniProt Q7Z5K2)
inactive: erlotinib 0.031 | [1] 0.017 | [2] 0.048 | [3] -0.037 | [4] 0.057 | [5] 0.144 | [6] 0.059 | [7] -0.012 | [8] -0.217 | [9] -0.062 | IRAK-1-4 Inhibitor I -0.086 | ibrutinib -0.002 | [10] -0.05 | ralimetinib -0.072 | [11] -0.057 | [12] -0.339 | [13] 0.125 | pinometostat 0.054 | [14] -0.003 | [15] -0.056

TRAPPC11 (UniProt Q7Z392)
UniProt Q7Z392, sequence (Q7Z392 whole entry, looked up): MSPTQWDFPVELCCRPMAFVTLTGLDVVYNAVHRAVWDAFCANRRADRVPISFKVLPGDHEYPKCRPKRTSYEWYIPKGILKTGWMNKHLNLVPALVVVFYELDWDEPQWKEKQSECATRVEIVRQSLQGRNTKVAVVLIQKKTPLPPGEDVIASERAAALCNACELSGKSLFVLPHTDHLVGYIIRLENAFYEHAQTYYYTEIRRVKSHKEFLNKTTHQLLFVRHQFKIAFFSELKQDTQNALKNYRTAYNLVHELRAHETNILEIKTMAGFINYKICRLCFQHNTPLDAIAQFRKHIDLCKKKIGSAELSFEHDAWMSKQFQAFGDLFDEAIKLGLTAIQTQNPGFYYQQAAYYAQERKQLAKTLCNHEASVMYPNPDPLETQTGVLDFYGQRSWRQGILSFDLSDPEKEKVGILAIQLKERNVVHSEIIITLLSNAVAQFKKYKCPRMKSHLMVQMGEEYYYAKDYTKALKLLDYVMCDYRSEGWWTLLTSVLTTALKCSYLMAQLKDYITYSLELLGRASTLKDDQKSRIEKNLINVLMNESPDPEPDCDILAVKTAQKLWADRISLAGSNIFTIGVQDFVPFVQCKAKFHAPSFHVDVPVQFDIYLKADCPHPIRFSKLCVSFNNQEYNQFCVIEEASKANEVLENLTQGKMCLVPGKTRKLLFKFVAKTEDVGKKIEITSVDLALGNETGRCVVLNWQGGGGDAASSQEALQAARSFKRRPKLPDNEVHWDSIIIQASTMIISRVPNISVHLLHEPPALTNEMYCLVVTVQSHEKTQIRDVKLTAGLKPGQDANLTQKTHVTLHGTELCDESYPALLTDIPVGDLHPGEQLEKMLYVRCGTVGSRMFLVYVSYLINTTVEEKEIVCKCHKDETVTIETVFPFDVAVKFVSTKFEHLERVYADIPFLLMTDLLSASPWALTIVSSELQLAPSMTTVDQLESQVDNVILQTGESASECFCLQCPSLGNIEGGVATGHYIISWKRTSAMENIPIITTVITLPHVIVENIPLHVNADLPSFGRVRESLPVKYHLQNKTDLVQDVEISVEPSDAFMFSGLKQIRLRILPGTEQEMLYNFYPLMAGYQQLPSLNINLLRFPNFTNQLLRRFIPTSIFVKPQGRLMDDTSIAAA
inactive: erlotinib 0.044 | [1] 0.136 | [2] -0.027 | [3] 0.017 | [4] 0.105 | [5] 0.059 | [6] 0.027 | [7] 0.062 | [8] -0.019 | [9] -0.001 | IRAK-1-4 Inhibitor I -0.007 | ibrutinib 0.001 | [10] -0.048 | ralimetinib 0.034 | [11] -0.063 | [12] -0.064 | [13] 0.012 | pinometostat 0.032 | [14] -0.048 | [15] 0.028

VPS41 (UniProt P49754)
active: [12] -0.383
inactive: erlotinib -0.022 | [1] 0.076 | [2] -0.049 | [3] -0.018 | [4] 0.086 | [5] 0.056 | [6] 0.004 | [7] 0.031 | [8] 0.043 | [9] -0.058 | IRAK-1-4 Inhibitor I -0.002 | ibrutinib -0.033 | [10] -0.019 | ralimetinib 0.052 | [11] 0.019 | [13] 0.026 | pinometostat 0.037 | [14] 0.003 | [15] 0.063

TMEM128 (UniProt Q5BJH2)
UniProt Q5BJH2, sequence (Q5BJH2 whole entry, looked up): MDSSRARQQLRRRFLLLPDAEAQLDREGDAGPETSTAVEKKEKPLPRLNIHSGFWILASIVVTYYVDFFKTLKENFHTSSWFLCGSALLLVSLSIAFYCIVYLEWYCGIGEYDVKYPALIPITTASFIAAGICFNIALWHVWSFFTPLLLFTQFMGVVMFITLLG
inactive: erlotinib -0.048 | [1] 0 | [2] 0.06 | [3] 0.034 | [4] -0.437 | [5] 0.067 | [6] -0.081 | [7] -0.238 | [8] -0.182 | [9] 0.084 | IRAK-1-4 Inhibitor I -0.046 | ibrutinib -0.025 | ralimetinib -0.036 | [11] -0.051 | [12] 0.028 | [13] 0.108 | pinometostat 0.122 | [14] 0.001 | [15] 0
active: [10] 0.45

UBE2Q1 (UniProt Q7Z7E8)
UniProt Q7Z7E8, sequence (Q7Z7E8 whole entry, looked up): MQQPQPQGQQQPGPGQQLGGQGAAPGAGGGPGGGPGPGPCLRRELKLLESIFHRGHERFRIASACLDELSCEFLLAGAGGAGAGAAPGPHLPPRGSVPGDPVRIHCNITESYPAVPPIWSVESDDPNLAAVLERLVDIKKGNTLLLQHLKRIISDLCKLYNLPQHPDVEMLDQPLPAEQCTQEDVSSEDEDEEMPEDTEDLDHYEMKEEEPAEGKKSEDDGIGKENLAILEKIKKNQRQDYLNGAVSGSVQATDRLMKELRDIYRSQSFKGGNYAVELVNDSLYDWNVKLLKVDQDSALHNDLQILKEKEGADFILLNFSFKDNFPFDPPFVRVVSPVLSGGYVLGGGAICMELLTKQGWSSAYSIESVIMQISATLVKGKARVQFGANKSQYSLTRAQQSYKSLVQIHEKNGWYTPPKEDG
inactive: erlotinib 0.058 | [1] 0.006 | [2] 0.059 | [3] 0.017 | [4] 0.019 | [5] 0.061 | [6] 0.014 | [7] 0.026 | [8] -0.016 | [9] -0.037 | IRAK-1-4 Inhibitor I 0.024 | ibrutinib -0.012 | [10] 0.029 | ralimetinib -0.015 | [11] -0.062 | [12] -0.192 | [13] -0.11 | pinometostat 0.005 | [14] -0.01 | [15] -0.006

TRIP10 isoform 2 (UniProt Q15642)
UniProt Q15642, sequence (Q15642 whole entry, looked up): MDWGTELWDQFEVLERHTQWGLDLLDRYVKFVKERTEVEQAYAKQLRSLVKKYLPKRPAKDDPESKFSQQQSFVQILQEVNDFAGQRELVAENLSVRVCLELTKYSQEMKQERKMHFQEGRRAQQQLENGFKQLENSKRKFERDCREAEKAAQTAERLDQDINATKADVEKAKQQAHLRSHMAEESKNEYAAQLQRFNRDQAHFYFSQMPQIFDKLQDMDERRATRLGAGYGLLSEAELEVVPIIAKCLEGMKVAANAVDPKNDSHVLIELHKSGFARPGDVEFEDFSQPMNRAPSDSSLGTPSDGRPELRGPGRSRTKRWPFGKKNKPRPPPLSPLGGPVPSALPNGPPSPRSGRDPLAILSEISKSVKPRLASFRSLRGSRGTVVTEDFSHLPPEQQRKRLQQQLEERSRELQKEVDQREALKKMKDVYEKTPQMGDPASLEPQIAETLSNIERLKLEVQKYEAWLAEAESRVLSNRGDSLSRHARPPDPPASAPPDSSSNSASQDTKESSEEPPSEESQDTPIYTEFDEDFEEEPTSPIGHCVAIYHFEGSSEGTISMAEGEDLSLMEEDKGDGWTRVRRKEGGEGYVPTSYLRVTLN
inactive: erlotinib -0.116 | [1] -0.002 | [2] 0.112 | [3] 0.094 | [4] -0.069 | [5] 0.055 | [6] 0.326 | [7] 0.055 | [8] -0.089 | [9] 0.014 | IRAK-1-4 Inhibitor I 0.09 | ibrutinib -0.032 | [10] -0.078 | ralimetinib 0.143 | [11] 0.004 | [12] 0.204 | [13] -0.118 | pinometostat -0.027 | [14] 0.118 | [15] -0.01

UCHL5 isoform 3 (UniProt Q9Y5K5)
UniProt Q9Y5K5, sequence (Q9Y5K5 whole entry, looked up): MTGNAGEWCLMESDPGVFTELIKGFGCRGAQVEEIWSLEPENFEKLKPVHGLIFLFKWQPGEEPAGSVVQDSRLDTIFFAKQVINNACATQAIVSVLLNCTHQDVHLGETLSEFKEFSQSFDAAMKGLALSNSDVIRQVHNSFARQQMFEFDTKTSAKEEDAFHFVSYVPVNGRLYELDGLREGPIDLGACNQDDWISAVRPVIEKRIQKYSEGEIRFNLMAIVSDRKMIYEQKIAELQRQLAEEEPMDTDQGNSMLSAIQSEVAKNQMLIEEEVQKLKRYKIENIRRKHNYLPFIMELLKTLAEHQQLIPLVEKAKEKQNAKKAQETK
inactive: erlotinib 0.047 | [1] 0.106 | [2] 0.415 | [3] -0.124 | [4] -0.036 | [5] 0.125 | [6] -0.11 | [7] 0.102 | [8] 0.207 | [9] -0.103 | IRAK-1-4 Inhibitor I -0.012 | ibrutinib -0.222 | [10] -0.021 | ralimetinib 0.006 | [11] -0.357 | [12] -0.143 | [13] 0.077 | pinometostat -0.044 | [14] 0.068 | [15] 0.028

XPO1 (UniProt O14980)
UniProt O14980, sequence (O14980 whole entry, looked up): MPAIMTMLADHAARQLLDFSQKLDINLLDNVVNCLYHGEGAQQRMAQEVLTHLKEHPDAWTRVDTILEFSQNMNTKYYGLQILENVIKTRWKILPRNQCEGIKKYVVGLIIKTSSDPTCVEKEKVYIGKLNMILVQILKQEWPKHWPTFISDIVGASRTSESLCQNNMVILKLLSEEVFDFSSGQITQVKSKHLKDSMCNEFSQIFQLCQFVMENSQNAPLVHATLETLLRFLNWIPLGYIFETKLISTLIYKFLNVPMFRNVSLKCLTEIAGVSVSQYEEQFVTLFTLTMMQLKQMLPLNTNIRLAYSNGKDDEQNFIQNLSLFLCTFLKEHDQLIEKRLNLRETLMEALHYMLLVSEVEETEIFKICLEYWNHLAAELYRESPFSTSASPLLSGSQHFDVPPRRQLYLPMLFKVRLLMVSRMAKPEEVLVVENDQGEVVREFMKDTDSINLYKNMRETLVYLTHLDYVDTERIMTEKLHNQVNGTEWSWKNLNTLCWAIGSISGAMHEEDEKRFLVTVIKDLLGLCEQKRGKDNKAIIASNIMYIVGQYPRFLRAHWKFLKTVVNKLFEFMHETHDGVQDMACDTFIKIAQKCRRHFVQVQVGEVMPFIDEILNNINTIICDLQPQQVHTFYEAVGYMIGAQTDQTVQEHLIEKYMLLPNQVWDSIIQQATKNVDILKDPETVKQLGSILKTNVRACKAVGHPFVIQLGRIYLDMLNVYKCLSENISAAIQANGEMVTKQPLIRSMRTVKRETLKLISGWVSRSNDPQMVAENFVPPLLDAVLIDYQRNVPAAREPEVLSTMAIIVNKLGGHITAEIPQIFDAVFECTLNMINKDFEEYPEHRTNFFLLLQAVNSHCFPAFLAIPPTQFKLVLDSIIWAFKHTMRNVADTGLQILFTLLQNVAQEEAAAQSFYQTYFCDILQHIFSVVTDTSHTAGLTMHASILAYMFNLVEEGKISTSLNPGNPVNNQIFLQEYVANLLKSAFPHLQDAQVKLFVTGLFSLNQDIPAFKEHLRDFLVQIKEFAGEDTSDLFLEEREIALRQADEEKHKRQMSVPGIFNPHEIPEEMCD
active: [12] -0.282
inactive: erlotinib 0.019 | [1] 0.118 | [2] 0.045 | [3] -0.06 | [4] 0.061 | [5] 0.041 | [6] 0.051 | [7] -0.036 | [8] 0.002 | [9] -0.027 | IRAK-1-4 Inhibitor I -0.013 | ibrutinib -0.045 | [10] 0.011 | ralimetinib 0.018 | [11] -0.196 | [13] -0.04 | pinometostat -0.013 | [14] -0.001 | [15] -0.011

TRAPPC13 isoform 5 (UniProt A5PLN9)
UniProt A5PLN9, sequence (A5PLN9 whole entry, looked up): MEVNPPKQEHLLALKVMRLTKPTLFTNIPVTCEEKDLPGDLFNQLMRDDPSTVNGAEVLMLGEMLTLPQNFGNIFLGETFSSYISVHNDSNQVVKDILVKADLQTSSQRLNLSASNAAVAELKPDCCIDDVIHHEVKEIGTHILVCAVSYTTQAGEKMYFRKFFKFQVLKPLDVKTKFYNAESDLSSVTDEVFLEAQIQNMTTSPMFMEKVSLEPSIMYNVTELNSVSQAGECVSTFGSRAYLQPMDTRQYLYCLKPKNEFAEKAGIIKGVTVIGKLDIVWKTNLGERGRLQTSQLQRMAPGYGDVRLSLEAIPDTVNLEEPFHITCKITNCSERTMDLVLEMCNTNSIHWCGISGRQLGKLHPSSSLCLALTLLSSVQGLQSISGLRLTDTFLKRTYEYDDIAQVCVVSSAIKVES
inactive: erlotinib 0.133 | [1] 0.047 | [2] -0.028 | [3] -0.047 | [4] 0.084 | [5] 0.021 | [6] 0 | [7] -0.038 | [8] -0.005 | [9] 0.009 | IRAK-1-4 Inhibitor I -0.06 | ibrutinib -0.047 | [10] -0.121 | ralimetinib -0.048 | [11] -0.093 | [12] -0.014 | [13] 0.026 | pinometostat 0.033 | [14] -0.06 | [15] -0.047

WASHC2C, A0A096LPC5
inactive: erlotinib 0.095 | [1] -0.224 | [2] -0.016 | [3] -0.006 | [4] 0.204 | [5] 0.113 | [6] 0.111 | [7] -0.071 | [8] -0.069 | [9] 0.08 | IRAK-1-4 Inhibitor I 0.01 | ibrutinib -0.005 | [10] -0.159 | ralimetinib -0.035 | [11] 0.085 | [12] -0.214 | [13] 0.057 | pinometostat 0.008 | [14] -0.033 | [15] -0.125

XPNPEP3 (UniProt Q9NQH7)
inactive: erlotinib 0.019 | [2] 0.017 | [3] 0.06 | [4] 0.067 | [5] 0.026 | [6] -0.005 | [7] 0 | [8] 0.005 | [9] 0.083 | IRAK-1-4 Inhibitor I 0.061 | ibrutinib 0.044 | [10] 0.019 | ralimetinib -0.013 | [11] 0.021 | [12] -0.002 | [13] -0.018 | pinometostat -0.015 | [14] -0.003 | [15] -0.028
active: [1] -0.275

TMTC3 (UniProt Q6ZXV5)
inactive: erlotinib 0 | [1] 0 | [2] 0.007 | [3] 0.023 | [4] 0.042 | [5] 0.002 | [6] 0.001 | [7] -0.001 | [8] -0.064 | [9] -0.014 | IRAK-1-4 Inhibitor I 0.007 | ibrutinib -0.033 | [10] -0.007 | ralimetinib 0 | [11] 0.022 | [12] -0.218 | [13] 0.028 | pinometostat -0.019 | [14] -0.008 | [15] 0.018

UBE2J1 (UniProt Q9Y385)
UniProt Q9Y385, sequence (Q9Y385 whole entry, looked up): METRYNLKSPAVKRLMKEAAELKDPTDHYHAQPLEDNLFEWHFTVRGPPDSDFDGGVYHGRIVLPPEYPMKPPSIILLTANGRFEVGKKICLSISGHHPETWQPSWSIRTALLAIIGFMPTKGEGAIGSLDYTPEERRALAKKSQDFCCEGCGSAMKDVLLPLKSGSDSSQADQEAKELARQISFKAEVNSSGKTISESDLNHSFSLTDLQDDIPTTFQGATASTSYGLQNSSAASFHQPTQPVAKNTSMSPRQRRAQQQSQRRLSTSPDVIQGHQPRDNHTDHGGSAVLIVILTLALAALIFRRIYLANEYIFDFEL
inactive: erlotinib 0.053 | [1] 0.063 | [2] -0.033 | [3] 0.045 | [4] 0.148 | [5] 0.054 | [6] 0.043 | [7] 0.036 | [8] -0.097 | [9] 0.012 | IRAK-1-4 Inhibitor I -0.447 | ibrutinib 0.013 | [10] -0.077 | ralimetinib -0.02 | [11] -0.106 | [12] -0.284 | [13] 0.188 | pinometostat 0.096 | [14] 0.101 | [15] -0.047

VTI1B (UniProt Q9UEU0)
inactive: erlotinib 0.011 | [1] -0.008 | [2] -0.023 | [3] -0.02 | [4] 0 | [5] 0.03 | [6] -0.055 | [7] -0.036 | [8] 0.022 | [9] 0.046 | IRAK-1-4 Inhibitor I -0.074 | ibrutinib 0.027 | [10] -0.033 | ralimetinib -0.081 | [11] 0.08 | [13] 0.002 | pinometostat -0.057 | [14] -0.001 | [15] 0.012
active: [12] -0.261

U2AF1 isoform 2 (UniProt Q01081)
active: [10] -0.519
inactive: erlotinib 0.015 | [1] 0.119 | [2] -0.02 | [3] -0.036 | [4] -0.038 | [5] 0.015 | [6] 0.036 | [7] -0.036 | [8] -0.071 | [9] -0.071 | IRAK-1-4 Inhibitor I -0.133 | ibrutinib 0.073 | ralimetinib 0 | [11] 0.042 | [12] -0.083 | [13] 0.022 | pinometostat -0.04 | [14] -0.062 | [15] 0.169
